Tau fluor counter: Counterscreen qHTS for Inhibitors of Tau Fibril Formation, Fluorescence Polarization; AID 1463, 2008; 280,000 tested, 0.93% active; Potency, µM (doses to about 57.7 µM); tau K18 P301L Alexa594 fluorescence, heparin fibrillization; note: nearly all actives have a fitted effect of over 55% in size
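Human tau K18 P301L (15 uM unlabeled, 0.24 uM Alexa 594-labeled) in 100 mM sodium acetate pH 7 with 20 uM heparin, 6 hr at 37 C. ThT 30 uM added, 1 hr ambient; Alexa 594 FP and total fluorescence read at 555/632 nm.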
Tau ThT inhib: qHTS for Inhibitors of Tau Fibril Formation, Thioflavin T Binding. Microtubule-associated protein tau (Homo sapiens), P10636. recombinant tau K18 P301L (four-repeat tau fragment), heparin-induced fibrillization, ThT fluorescence. Potency, µM (highest dose often 57.4 µM), usual class: inhibitors. 270,000 tested, 2.1% active. AID 1460, 2008; note: nearly all actives have a fitted effect of over 55% in size
Target sequence (P10636 561-689 P618L limits assumed): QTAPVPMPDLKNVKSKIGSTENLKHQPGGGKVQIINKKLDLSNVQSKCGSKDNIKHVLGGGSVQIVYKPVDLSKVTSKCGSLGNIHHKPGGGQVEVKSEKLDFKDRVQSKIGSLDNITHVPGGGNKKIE
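Heparin-induced fibrillization of the P301L-mutant K18 repeat-domain fragment of human tau was followed by ThT binding in quantitative high-throughput format.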
FBPA coupling cs: qHTS Assay for Inhibitors of Fructose-1,6-bisphosphate Aldolase from Giardia Lamblia: Coupling assay counterscreen | AID 2472, 2010 | coupling enzyme system counterscreen, AmpLite Red fluorescence | 290,000 tested, 0.67% active | activity change, negative = inhibition, % at 58.2 µM, hits read low; in the data active = activity change below about -30%
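Compounds tested against the coupling enzymes alone at 57.5 uM final; readout was AmpLite Red fluorescence (525/598 nm) after 20 min at RT.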
Sfp PPTase inh: qHTS Assay for Inhibitors of Bacillus subtilis Sfp phosphopantetheinyl transferase (PPTase) | AID 1490, 2009 | Biochemical Sfp PPTase activity, qHTS | 310,000 tested, 3.5% active | Potency, µM, hits mostly inhibitors;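 note: the enzyme is Sfp with the accession as filed and its product quenches rhodamine fluorescence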
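Sfp 15 nM + cpd, 15 min RT; start w/ rhodamine-CoA 5 uM, BHQ-2-YbbR 12.5 uM (final); 50 mM Hepes pH 7.6, 10 mM MgCl2, 0.01% NP-40, 0.01% BSA; read 525/598 nm at 0 and 30 min.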
Tau fibril FP: qHTS for Inhibitors of Tau Fibril Formation, Fluorescence Polarization; K18 P301L tau heparin fibrillization, Alexa594 FP, 6 h; Potency, µM (doses to about 57.7 µM), usual class: inhibitors; AID 1468, 2008; Microtubule-associated protein tau (Homo sapiens), P10636; 280,000 tested, 0.39% active; note: nearly all actives have a fitted effect of over 55% in size
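K18 P301L tau (15 uM unlabeled/0.24 uM Alexa 594-labeled, final) + compound + heparin 20 uM final; 100 mM NaOAc pH 7; 6 hr 37 C; ThT 30 uM final added, 1 hr RT; FP ex 555/em 632 nm.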
Numbers stand for hits; n = inactive; u = inconclusive; x = no result given; ! = a repeat was not active; [ ] = dose if it differs, or a comment. The list is not random: actives were taken first. Their share in the collection is about 5.2%. Unless noted, calls come from the whole dose curve; as a rule, active = well fitted curve in the direction sought with a large enough effect; inconclusive = small, poorly fitted or top-dose-only effect, or another doubt; inactive = no such curve, though single readings can be large; an effect the other way counts as inactive or inconclusive.

SMILES	Tau fluor counter	Tau ThT inhib	FBPA coupling cs	Sfp PPTase inh	Tau fibril FP
C/C(CCC(C)C)=N\Nc1cc(C)c2ccccc2n1	n	u	n	28µM	n
CCN(c1ccccc1)S(=O)(=O)c1c(C)nc2scc(C)n2c1=O	n	n	x	x	n
CC(=C/C(=O)O)/C=C/c1ccco1	n	14µM	n	u	u
COc1ccc2cc3[n+](cc2c1OC)CCc1cc2c(cc1-3)OCO2	n	18µM	-36!	n	n
O=C(O)c1ccc(N/C(=N\S(=O)(=O)c2ccc(Cl)cc2)c2ccccc2)cc1	n	n	n	n	n
Cc1ccc(OCC(=O)Nc2ccc3nn(-c4ccc(C)cc4)nc3c2)cc1	n	n	x	x	n
O=C(CC(Nc1ccc(F)cc1)C(=O)OCC(=O)c1cccs1)c1ccccc1 (stereo not drawn)	n	u	n	35µM	n
CN(C)S(=O)(=O)c1ccc2c(c1)N(CC(=O)NCc1ccccc1)C(=O)C1CCCCN21 (stereo not drawn)	n	n	x	x	n
Nc1cccc2c1C(=O)N(C(=O)/C=C/c1ccc(F)cc1)C2=O	n	25µM	n	n	u
Cc1[nH]n(-c2ncc(-c3ccccc3)s2)c(=O)c1C(c1ccc(Cl)cc1)C(C#N)C#N (stereo not drawn)	u	14.1µM	n	u	u
COc1ccc(Nc2cc(C(=O)NC3CCCC3)c3ccccc3n2)c(OC)c1	n	n	n	n	n
CCc1nn(CC(=O)NCCCN(CC(C)C)CC(C)C)c(=O)c2cc3sc(C)cc3n12	n	n	x	x	n
O=C(CN1CCCCC1)N1CCCc2ccccc21	n	n	n	n	n
Cc1cc(C)n2cc(COc3ccc4ccccc4c3)nc2n1	n	u	n	n	n
CC(C)=CCC1=C(O)c2ccccc2C(=O)C1=O	u	28µM	-61	n	u
CC(=O)N1CCc2cc(CNC(=O)Cc3ccc(F)cc3)ccc21	n	n	x	x	n
O=C(O)c1cccc(CN2C(=O)S/C(=C/c3ccccc3[N+](=O)[O-])C2=O)c1	n	u	n	n	u
Cc1ccc(CN2C(=O)SC(Nc3ccc(Cl)cc3)C2=O)cc1 (stereo not drawn)	u	n	x	x	u
Cc1ccc(/C=C/C(=O)NCCCN2CCN(CCCNC(=O)/C=C/c3ccc(C)o3)CC2)o1	n	n	n	n	n
CC1Cc2ccccc2N1c1ncnc2c1nnn2Cc1ccccc1 (stereo not drawn)	n	n	n	28µM	n
OCCOCCN1CCN(C2=Nc3ccccc3Sc3ccccc32)CC1	n	n	n	50µM!	n
COc1ccc(NC(=O)Cn2c(=O)ccc3cc(S(=O)(=O)N4CCCC4)ccc32)cc1Cl	u	n	x	x	u
Oc1ccc(Nc2ncnc3c2oc2ccccc23)cc1	x	x	n	n	x
COc1ccc(/C=N/Nc2nncc3ccccc23)cc1	n	u	n	50µM	n
Cc1ccc(S(=O)(=O)Nc2ccc(O)c3ccccc23)c(C)c1	x	x	n	56.2µM	x
SMILES	Tau fluor counter	Tau ThT inhib	FBPA coupling cs	Sfp PPTase inh	Tau fibril FP
O=C(N/N=C/c1ccc(N2CCOCC2)o1)c1cccc(F)c1	n	u	n	8.9µM	n
COc1cccc(C(c2sc3nc(-c4ccco4)nn3c2O)N2CCOCC2)c1 (stereo not drawn)	n	n	x	x	n
O=C(O)c1ccccc1N/C=C\[N+](=O)[O-]	n	u	n	56µM	n
CC1=C(\C=C/C(C)=C/C=C\C(C)=C\C(=O)O)C(C)(C)CCC1	n	32µM!	n	n	u
NS(=O)(=O)c1ccc(NCCCn2ccnc2)c([N+](=O)[O-])c1	x	x	n	n	x
CCOc1ccc(CNC(=O)c2cnc(SC)nc2CC)cc1	n	n	x	x	n
Cc1ccc(C)c(NC(=O)n2ncc3cc(Cl)ccc32)c1	n	u	x	x	n
O=C(/C=C/c1ccco1)c1ccc(NC(=O)C23CC4CC(CC(C4)C2)C3)cc1	n	u	n	3.5µM	n
COc1ccc(Nc2nc(C)cc(C)c2C(N)=O)c(OC)c1	n	u	-40	40µM	u
O=S(=O)(c1ccccc1)N1N=C(c2ccc(Br)cc2)CC1c1ccco1 (stereo not drawn)	x	x	n	n	x
Cc1cc(=O)n(Cc2cccc(Cl)c2)c2c1c(C)nn2C	n	u	x	x	n

High-throughput results: PubChem BioAssay, National Center for Advancing Translational Sciences (NCATS)
